hgDAF-12 ag: H. glycines DAF-12 receptor agonists, primary screen, cell-based, luminescence, HEK293, GAL4 fusion, UAS-luciferase; activation, % at 6.8 µM; HEK293 GAL4-hgDAF12 UAS-luciferase reporter, agonist luminescence; normalized to butyrate control; Nuclear hormone receptor DAF-12 (Heterodera glycines), GAL4 fusion; 370,000 compounds, 1.8% hits;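 active = activation above a cutoff set at the mean of all screened compounds plus 3 SD, cut at about 10% in these data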;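 also: 0% = DMSO wells and 100% = sodium butyrate wells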
SMARCA2 act: SMARCA2 (BRM) function activators, primary screen, cell-based, luminescence, high throughput; activation, % at 9.1 µM; 370,000 compounds, 1% hits; MG213 cells, MMTV-luciferase reporter, dexamethasone, overnight; in the data active = activation above about 7.8%;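 also: 0% = vehicle wells and 100% = reference activator wells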
DAX1 inh-1: DAX1 (NR0B1) inhibitors on StAR promoter, primary screen, cell-based, luminescence, SF-1 (NR5A1), full-length DAX-1; HEK293T StAR-luciferase reporter, SF-1/DAX-1 repression relief; inhibition, % at 6.8 µM; 370,000 compounds, 1.1% hits; AID 652010, 2013;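 active = inhibition above the mean over all tested compounds plus 3 SD, cut at about 3.6% in these data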;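 also: 0% = DAX-1 cells with DMSO and 100% = cells lacking DAX-1 with DMSO; higher inhibition means more luminescence from relief of DAX-1 repression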
DAX1 inh-2: DAX1 (NR0B1) inhibitors, primary screen, cell-based, HEK293, Gal4-DAX1, luciferase luminescence; Nuclear receptor subfamily 0 group B member 1 (Homo sapiens), P51843; HEK293 Gal4-DAX1 luciferase reporter; inhibition, % at 6.75 µM; 340,000 compounds, 0.99% hits; AID 504766, 2011;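 active = inhibition above the mean over all tested compounds plus 3 SD, cut at about 4.2% in these data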;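 also: 0% = DAX1-transfected cells with DMSO and 100% = empty-vector control cells with DMSO; inhibition shows as a rise in luminescence from relieved DAX1 repression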
ssDAF12 agonist: S. stercoralis DAF-12 nuclear receptor activators, primary screen, cell-based, luminescence, HEK293, GRIP1 co-expression, lit1-tk-luc; activation, % at 6.8 µM; Nuclear hormone receptor DAF-12 (Strongyloides stercoralis); HEK293 ssDAF-12/GRIP1 lit1-tk-luc reporter; % of 3 µM dafachronic acid response; 370,000 compounds, 1% hits;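 active = activation above the mean over all tested compounds plus 3 SD, cut at about 0.9% in these data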;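 also: 0% = DMSO-only wells and 100% = 3 µM delta7-dafachronic acid wells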
hcDAF-12 act: H. contortus DAF-12 nuclear receptor activators, primary screen, cell-based, luminescence, HEK293, lit1-tk-luc reporter | HEK293 hcDAF-12 lit1-tk-luc reporter; 0% DMSO, 100% Δ7-dafachronic acid | activation, % at 6.8 µM | AID 652067, 2013 | 370,000 compounds, 1.4% hits;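 active = activation above the mean of all tested compounds plus 3 SD, cut at about 5.5% in these data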;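 also: 100% = response to 3 µM Δ7-dafachronic acid high control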
hgDAF12 ag: H. glycines DAF-12 receptor agonists, confirmation, cell-based, luminescence, HEK293, GAL4-LBD fusion; shares compounds with hgDAF-12 ag; HEK293 GAL4-hgDAF12 luciferase reporter, agonist mode; percent of butyrate response; activation, % at 6.8 µM; 3,300 compounds, 80% hits; AID 743050, 2013;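 active = mean activation over triplicate wells above the hit cutoff derived from the earlier primary screen, cut at about 11% in these data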;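 also: 0% = DMSO low control and 100% = 2 mM sodium butyrate high control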
LXRb DAF12 ctr: LXR agonists, Gal4 luciferase reporter, confirmation, counter-screen for hgDAF-12 agonist project, cell-based, luminescence, HEK293, H. glycines campaign | shares compounds with hgDAF-12 ag | 24 h | activation, % at 6.8 µM | 3,300 tested, under 10 active | AID 743051, 2013;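 active = mean activation of the triplicate above a set limit carried over from the primary screen, none filed active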
Target sequence (P55055 whole entry, looked up, the tested form may be a part): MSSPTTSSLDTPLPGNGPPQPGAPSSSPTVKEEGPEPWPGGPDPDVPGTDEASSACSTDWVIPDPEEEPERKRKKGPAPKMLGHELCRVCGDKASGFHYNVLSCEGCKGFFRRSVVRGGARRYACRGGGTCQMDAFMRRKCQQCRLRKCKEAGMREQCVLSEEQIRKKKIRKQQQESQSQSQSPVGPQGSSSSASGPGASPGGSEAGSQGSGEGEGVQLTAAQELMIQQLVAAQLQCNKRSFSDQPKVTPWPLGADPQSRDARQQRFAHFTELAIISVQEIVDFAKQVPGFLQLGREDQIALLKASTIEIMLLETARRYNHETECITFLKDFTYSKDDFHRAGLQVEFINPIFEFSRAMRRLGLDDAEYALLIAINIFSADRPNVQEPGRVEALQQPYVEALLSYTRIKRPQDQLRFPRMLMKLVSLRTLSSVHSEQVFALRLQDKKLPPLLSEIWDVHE
* marks the source's active call; other numbers are inactive results; nt = no result given. A selection: hits, their analogues and other compounds. The true share with any hit is near 4.8%.

SMILES	hgDAF-12 ag	SMARCA2 act	DAX1 inh-1	DAX1 inh-2	ssDAF12 agonist	hcDAF-12 act	hgDAF12 ag	LXRb DAF12 ctr
Nc1c(-c2ccc(Cl)cc2)cnc2c(-c3ccccc3)cnn12	14*	7.9*	2	7.8*	0	3	12*	1
O=C(CSc1nc2ccccc2[nH]1)c1ccccc1F	16*	6	1	2	0	5.8*	12*	1
Cc1cccc(-n2ncc3c(N(C)Cc4ccccc4)ncnc32)c1	15*	3	4.0*	4	0	2	14*	1
c1ccc(-c2nc3ccccc3s2)nc1	13*	1	3	4.3*	1	3	18*	1
COc1ccccc1Nc1ccc(C(=O)NC2CCCCC2)cn1	1	3	0	0	-2	0	nt	nt
C=CCSc1nnc(-c2ccc(Cl)cc2Cl)o1	14*	6	3	2	0	4	14*	1
O=Cc1ccc(OCC(=O)N2CCc3ccccc32)c(Br)c1	7	-1	2	0	0	2	nt	nt
COc1cccc(/C=N/Nc2ccc(C(=O)O)cc2)c1O	-17	-7	-4	-8	-3	-6	nt	nt
CC(C)c1ccc(NC(=O)Nc2cnccn2)cc1	16*	4	3	0	-1	0	14*	1
c1cc2ccc3ccc(CN4CCOCC4)c4ccc(c1)c2c34	2	3	1	0	-2	-1	nt	nt
COc1ccccc1NC(=O)CN(c1ccc([N+](=O)[O-])cc1)S(=O)(=O)c1ccccc1	-2	3	0	-1	0	0	nt	nt
CCC(=O)Nc1nc(-c2ccc3c(c2)OCCO3)cs1	19*	1	3	1	0	5	16*	1
CCOC(=O)CSc1nc(-c2ccncc2)ccc1C#N	17*	4	3	2	0.9*	4	16*	1
CCOC(=O)N1N=C(c2ccccc2)CC1(O)C(F)(F)F (stereo not given)	10	3	1	1	-1	2	nt	nt
O=C(Nc1ccccc1)O/N=C/c1ccc(F)cc1	15*	5	3	3	0	4	16*	1
CCc1ccc2[nH]c3nc(SCc4nnc(-c5ccccc5)o4)nnc3c2c1	6	-6	0	1	-1	0	nt	nt
O=C1/C(=C/c2ccc(O)cc2)COc2ccccc21	15*	2	1	1	-1	2	12*	1
CCOC(=O)C(C)On1c(-c2ccc(Cl)cc2)nc2ccc([N+](=O)[O-])cc21 (stereo not given)	14*	2	2	2	0	2	20*	1
CC(CCN1CCC(C(O)(c2ccccc2)c2ccccc2)CC1)Oc1cccc(Cl)c1 (stereo not given)	0	7	0	nt	-1	4	nt	nt
COc1ccc(CCN2C(=O)/C(=C\c3ccco3)SC2=S)cc1OC	-1	0	1	1	-1	-1	nt	nt
C#CC1(NC(=S)Nc2cccc(OC)c2)CCCCC1	15*	-3	1	2	0	2	1	0
Cc1ccc2nc(-c3ccc(NC(=O)CSc4nnc(-c5cc(-c6ccc(F)cc6)n[nH]5)n4N)cc3)sc2c1	16*	4	3	nt	1	2	15*	1
Cc1ccc2nc(-c3ccc(NC(=O)COC(=O)c4ccco4)cc3)sc2c1	21*	7.9*	4.1*	2	0	4	19*	1
Cc1nc2ccc(NC(=O)CSc3ccccc3)cc2s1	13*	5	3	0	0	3	17*	1
O=C(/C=C/c1ccccc1)Nc1cc(NC(=O)/C=C/c2ccccc2)cc(C(=O)O)c1	0	-1	1	-4	-1	0	nt	nt
SMILES	hgDAF-12 ag	SMARCA2 act	DAX1 inh-1	DAX1 inh-2	ssDAF12 agonist	hcDAF-12 act	hgDAF12 ag	LXRb DAF12 ctr
CCCN1C=CC(=C2C(=O)c3ccccc3C2=O)C=C1	-14	-11	-4	-4	-4	-6	nt	nt
O=c1oc2ccccc2cc1-c1cn2cccnc2n1	14*	7	4.1*	1	0	4	18*	1
CC(C=NNc1ccc([N+](=O)[O-])cn1)=Cc1ccccc1	17*	6	3.7*	7.5*	0	3	17*	1
N#CC1=C(N)C(C#N)(C#N)[C@H](c2ccncc2)[C@H]2CN(C(=O)OCc3ccccc3)CC=C12	-1	-4	-1	1	-1	-1	nt	nt
COc1ccc(NC(=O)CC2C(=O)N(Cc3ccco3)C(=S)N2C(C)C)cc1 (stereo not given)	1	-1	0	0	-1	-1	nt	nt
O=[N+]([O-])c1ccc2nc(N3CCCC3)sc2c1	7	1	0	1	0	3	nt	nt
Fc1ccc(OCc2nc(-c3cccs3)no2)cc1	16*	4	3	3	0	3	12*	0
CC(C)CCN1CCC(CN2C(=O)C(=O)NC[C@@H]2CC(C)C)CC1	1	-1	-1	nt	-1	-1	nt	nt
C[C@H]1Cn2cnc(C(=O)N(C)Cc3ccccc3)c2C(=O)N1	30*	-5	0	nt	0	1	0	0
CCCCN1C(=O)C(CC(=O)NCCCN(C)C)CC(C(=O)N(CC)CC)=C1C (stereo not given)	1	-3	-1	1	0	0	nt	nt
Nc1ccc(CCc2nc3ccccc3o2)cc1	13*	4	4	1	-1	2	13*	1
COc1ccc(NC(=O)CCc2ccccc2)cc1S(=O)(=O)N1CCOCC1	2	1	-1	-1	-1	-2	nt	nt
CC(=O)Nc1ccc(NC(=O)CSc2ccc(-c3sc(C)nc3C)nn2)cc1	1	1	-1	0	-1	-1	nt	nt

Screening data deposited in PubChem BioAssay by The Scripps Research Institute Molecular Screening Center.
